# Measurements: PubChem BioAssay (EPA / NIEHS)
# Values joined by “and” are separate entries in the source; they are usually repeats but may differ in a detail not shown here. Equal entries are not always repeated. Inconclusive results are not listed. Where a structure was tested more than once in an assay, its records may differ in their call. Active and inactive are the calls of the source. How the source made its calls, unless noted: active means hit-call score of the fitted dose curve at least 0.9, where 1 is the maximum; inactive means score below 0.9.
# How the values were obtained:
# [1] = ATG_TCF_b_cat_CIS: Attagene CIS-FACTORIAL HepG2 Assay for human T-Cell-Factor with beta-catenin (TCF/b-cat) (AID 2282965); settings: HepG2 TCF/beta-catenin cis-reporter transcription, actives raise or lower the signal
# Procedure, shortened: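 In this cis-format system, transfected HepG2 cells report endogenous transcription factor activity. Readout after 24 h exposure is reporter transcript abundance from RT-PCR and capillary electrophoresis, analysed for gain or loss of signal versus DMSO.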
# [2] = ATG_TAL_CIS: Attagene CIS-FACTORIAL HepG2 Assay for human TAL Basal Promoter (AID 2282966); settings: HepG2 Attagene cis-factorial TAL promoter reporter; actives raise or lower the signal;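 further: background control endpoint measuring basal TAL promoter reporter mRNA not a specific factor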
# Procedure, shortened: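 Readout: reporter mRNA, fluorescence by CE. System: HepG2, transient multi-reporter transfection, endogenous TF activity. Exposure: 24 h. Analysis: bidirectional, DMSO-normalized; background control.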
# [3] = ATG_TGFb_CIS: Attagene CIS-FACTORIAL HepG2 Assay for human Transforming Growth Factor (TGF) (AID 2282967); settings: HepG2 Attagene CIS TGFb reporter, mRNA transcription; actives raise or lower the signal
# Procedure, shortened: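 Endogenous TGFB1-linked transcription factor activity read as reporter mRNA via RT-PCR and capillary electrophoresis, 24 h after dosing transiently transfected HepG2 cells. Gain or loss of signal fitted relative to DMSO.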
# [4] = ATG_VDRE_CIS: Attagene CIS-FACTORIAL HepG2 Assay for human Vitamin D Receptor Element (VDRE) (AID 2282968); settings: HepG2 VDRE cis-reporter transcription, actives raise or lower the signal
# Procedure, shortened: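 HepG2 cells transiently transfected with cis-element reporter units, dosed 24 h; reporter mRNA measured by RT-PCR, 6-FAM labeling, HpaI digestion and capillary electrophoresis. Activity fitted bidirectionally against DMSO baseline.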
# [5] = target: X-box-binding protein 1 (Homo sapiens) (UniProt P17861); assay: ATG_Xbp1_CIS: Attagene CIS-FACTORIAL HepG2 Assay for human X-box Binding Protein 1 (XBP1) (AID 2282972); settings: HepG2 XBP1 cis-element reporter, Attagene multiplex; actives raise or lower the signal
# X-box-binding protein 1 (Homo sapiens), sequence (P17861 whole entry, looked up): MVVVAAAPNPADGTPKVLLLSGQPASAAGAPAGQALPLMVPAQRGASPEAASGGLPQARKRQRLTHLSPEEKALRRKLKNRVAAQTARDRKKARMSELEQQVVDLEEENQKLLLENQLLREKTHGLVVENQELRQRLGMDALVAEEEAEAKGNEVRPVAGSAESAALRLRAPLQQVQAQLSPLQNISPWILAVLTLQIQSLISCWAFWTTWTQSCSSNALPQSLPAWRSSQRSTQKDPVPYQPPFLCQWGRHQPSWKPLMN
# Procedure, shortened: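 HepG2 cells transiently transfected with multiple cis-element reporter units report endogenous TF activity; 24 h exposure, then reporter mRNA measured by RT-PCR, 6-FAM labelling, HpaI digestion and capillary electrophoresis. Bidirectional fitting versus DMSO.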
# [6] = ATG_M_19_TRANS: Attagene TRANS-FACTORIAL HepG2 Assay for M19 Transcription Factor (Internal Marker) (AID 2282974; active means hit-call score of the fitted dose curve at least 0.9, where 1 is the maximum); settings: HepG2 Attagene TRANS-FACTORIAL M19 internal marker reporter
# Procedure, shortened: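 Transfected HepG2 (GAL4-UAS MRTUs), 24 h compound, TriZol RNA, DNase-treated RT, reporter PCR, FAM label, HpaI digest, CE fluorescence; gain vs DMSO.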
# [7] = ATG_GAL4_TRANS: Attagene TRANS-FACTORIAL HepG2 Assay for GAL4 (Internal Marker) (AID 2282976; active means hit-call score of the fitted dose curve at least 0.9, where 1 is the maximum); settings: HepG2 Attagene TRANS GAL4 internal marker reporter
# Procedure, shortened: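 Fluorescence from capillary electrophoresis of labelled RT-PCR products quantifies reporter mRNA induction after 24 h dosing of HepG2 cells carrying transfected GAL4-UAS reporter transcription units. Vehicle DMSO serves as baseline.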
# [8] = ATG_M_06_TRANS: Attagene TRANS-FACTORIAL HepG2 Assay for M06 Transcription Factor (Internal Marker) (AID 2282983; active means hit-call score of the fitted dose curve at least 0.9, where 1 is the maximum;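 further: reporter transcript level by RT-PCR then capillary electrophoresis fluorescence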); settings: HepG2 Attagene TRANS M06 internal marker reporter
# Procedure, shortened: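 Measured by capillary electrophoresis of fluorescently labelled RT-PCR products, this endpoint reflects reporter mRNA in HepG2 cells harbouring exogenous NR-GAL4 reporter constructs after 24 h exposure, with DMSO as baseline.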
# [9] = ATG_M_32_TRANS: Attagene TRANS-FACTORIAL HepG2 Assay for M32 Transcription Factor (Internal Marker) (AID 2282984; active means hit-call score of the fitted dose curve at least 0.9, where 1 is the maximum); settings: HepG2 Attagene TRANS M32 internal marker reporter
# Procedure, shortened: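 HepG2 cells transiently transfected with multiple GAL4-UAS reporter transcription units, dosed for 24 hours; reporter mRNA quantified by RT-PCR, 6-FAM primer extension, HpaI digestion and capillary electrophoresis. Gain-of-signal fitted versus DMSO baseline; internal background-control marker.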
# [10] = target: Nuclear receptor subfamily 4 group A member 2 (Homo sapiens) (UniProt P43354); assay: ATG_NURR1_TRANS: Attagene TRANS-FACTORIAL HepG2 Assay for human Nuclear Receptor Related Protein 1 (NURR1) (AID 2282985; active means hit-call score of the fitted dose curve at least 0.9, where 1 is the maximum); settings: HepG2 Attagene TRANS reporter, mRNA readout
# Procedure, shortened: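 HepG2 cells transiently transfected with GAL4-UAS reporter units and chimeric NR-Gal4 constructs; chemical exposure 24 h. Reporter mRNA quantified by RT-PCR, fluorescent labelling and capillary electrophoresis; gain of signal fitted relative to DMSO baseline.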
# [11] = target: Transcriptional activator Myb (Homo sapiens) (UniProt P10242); assay: ATG_Myb_CIS: Attagene CIS-FACTORIAL HepG2 Assay for human Myeloblastosis (Myb) Proto-Oncogene Transcription Factor (AID 2282986); settings: HepG2 Attagene CIS-FACTORIAL Myb reporter transcription; actives raise or lower the signal
# Transcriptional activator Myb (Homo sapiens), sequence (P10242 whole entry, looked up): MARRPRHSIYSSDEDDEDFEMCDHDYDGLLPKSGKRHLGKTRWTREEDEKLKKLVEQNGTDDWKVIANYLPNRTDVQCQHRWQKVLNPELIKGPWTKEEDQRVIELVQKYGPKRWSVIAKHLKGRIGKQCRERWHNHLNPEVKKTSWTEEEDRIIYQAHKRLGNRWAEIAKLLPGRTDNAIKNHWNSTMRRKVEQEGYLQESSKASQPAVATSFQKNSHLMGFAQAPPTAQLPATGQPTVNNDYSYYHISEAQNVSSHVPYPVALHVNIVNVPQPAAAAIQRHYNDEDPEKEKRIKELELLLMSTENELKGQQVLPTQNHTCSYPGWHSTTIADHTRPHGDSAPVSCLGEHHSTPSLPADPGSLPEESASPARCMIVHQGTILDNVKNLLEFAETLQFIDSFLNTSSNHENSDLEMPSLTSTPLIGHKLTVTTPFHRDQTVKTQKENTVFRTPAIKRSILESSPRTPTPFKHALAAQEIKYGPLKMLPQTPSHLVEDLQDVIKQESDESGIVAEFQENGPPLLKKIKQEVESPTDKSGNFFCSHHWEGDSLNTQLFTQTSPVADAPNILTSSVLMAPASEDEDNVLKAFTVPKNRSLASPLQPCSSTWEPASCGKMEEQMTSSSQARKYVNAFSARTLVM
# Procedure, shortened: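 After 24 h of compound dosing, total RNA from transfected HepG2 cells is reverse-transcribed and the reporter sequences amplified, labeled and separated by capillary electrophoresis. Values come from bidirectional fitting against DMSO.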
# [12] = target: Nuclear receptor subfamily 1 group I member 3 (Homo sapiens) (UniProt Q14994); assay: ATG_CAR_TRANS: Attagene TRANS-FACTORIAL HepG2 Assay for human Constitutive Androstane Receptor (CAR) (AID 2282969; active means hit-call score of the fitted dose curve at least 0.9, where 1 is the maximum;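 further: activators raise reporter mRNA above DMSO so AC50 marks induction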); settings: HepG2 Attagene TRANS-FACTORIAL CAR reporter
# Nuclear receptor subfamily 1 group I member 3 (Homo sapiens), sequence (Q14994 whole entry, looked up, the tested form may be a part): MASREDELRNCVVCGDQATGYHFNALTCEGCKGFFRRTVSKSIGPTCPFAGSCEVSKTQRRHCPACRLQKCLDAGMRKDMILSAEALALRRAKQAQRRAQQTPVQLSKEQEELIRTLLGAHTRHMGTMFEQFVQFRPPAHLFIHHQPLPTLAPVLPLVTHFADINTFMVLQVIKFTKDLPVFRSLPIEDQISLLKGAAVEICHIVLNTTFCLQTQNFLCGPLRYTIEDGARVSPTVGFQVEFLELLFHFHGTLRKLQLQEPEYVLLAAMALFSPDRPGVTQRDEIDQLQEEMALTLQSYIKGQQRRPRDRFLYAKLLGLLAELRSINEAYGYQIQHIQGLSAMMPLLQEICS
# Procedure, shortened: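 HepG2 cells transiently transfected with multiplexed GAL4-UAS reporter units expressing chimeric NR-Gal4 proteins; compound exposure 24 h. Reporter mRNA measured by RT-PCR, 6-FAM labelling, HpaI digestion and capillary electrophoresis; gain-of-signal fitted against DMSO baseline.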
# [13] = target: Estrogen receptor (Homo sapiens) (UniProt P03372); assay: ATG_ERa_TRANS: Attagene TRANS-FACTORIAL HepG2 Assay for human Estrogen Receptor alpha (ERa) (AID 2282970; active means hit-call score of the fitted dose curve at least 0.9, where 1 is the maximum); settings: HepG2 Attagene TRANS ERa GAL4 reporter, mRNA
# Estrogen receptor (Homo sapiens), sequence (P03372 whole entry, looked up, the tested form may be a part): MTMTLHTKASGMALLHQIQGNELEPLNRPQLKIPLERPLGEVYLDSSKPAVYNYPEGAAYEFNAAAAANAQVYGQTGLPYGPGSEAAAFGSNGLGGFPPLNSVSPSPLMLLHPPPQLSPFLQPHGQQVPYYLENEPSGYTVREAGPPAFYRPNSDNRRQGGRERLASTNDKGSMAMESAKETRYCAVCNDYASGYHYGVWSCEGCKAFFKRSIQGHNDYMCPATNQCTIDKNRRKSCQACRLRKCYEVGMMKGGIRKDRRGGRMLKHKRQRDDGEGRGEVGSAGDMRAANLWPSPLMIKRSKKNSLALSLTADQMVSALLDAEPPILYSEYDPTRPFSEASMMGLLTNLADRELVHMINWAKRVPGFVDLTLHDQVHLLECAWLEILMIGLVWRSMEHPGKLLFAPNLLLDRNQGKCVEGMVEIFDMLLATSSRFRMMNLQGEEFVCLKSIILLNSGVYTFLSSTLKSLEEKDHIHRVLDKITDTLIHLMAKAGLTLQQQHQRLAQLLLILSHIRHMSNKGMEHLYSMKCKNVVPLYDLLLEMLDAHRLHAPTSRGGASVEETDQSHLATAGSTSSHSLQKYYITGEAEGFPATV
# Procedure, shortened: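 Transactivation via ERa-Gal4 chimera in HepG2; 24 hour incubation; reporter mRNA detected by fluorescence RT-PCR and capillary electrophoresis.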
# [14] = target: Steroid hormone receptor ERR1 (Homo sapiens) (UniProt P11474); assay: ATG_ERRa_TRANS: Attagene TRANS-FACTORIAL HepG2 Assay for human Estrogen-Related Receptor alpha (ERRa) (AID 2282971; active means hit-call score of the fitted dose curve at least 0.9, where 1 is the maximum); settings: HepG2 Attagene TRANS reporter, ERRa transactivation
# Steroid hormone receptor ERR1 (Homo sapiens), sequence (P11474 whole entry, looked up, the tested form may be a part): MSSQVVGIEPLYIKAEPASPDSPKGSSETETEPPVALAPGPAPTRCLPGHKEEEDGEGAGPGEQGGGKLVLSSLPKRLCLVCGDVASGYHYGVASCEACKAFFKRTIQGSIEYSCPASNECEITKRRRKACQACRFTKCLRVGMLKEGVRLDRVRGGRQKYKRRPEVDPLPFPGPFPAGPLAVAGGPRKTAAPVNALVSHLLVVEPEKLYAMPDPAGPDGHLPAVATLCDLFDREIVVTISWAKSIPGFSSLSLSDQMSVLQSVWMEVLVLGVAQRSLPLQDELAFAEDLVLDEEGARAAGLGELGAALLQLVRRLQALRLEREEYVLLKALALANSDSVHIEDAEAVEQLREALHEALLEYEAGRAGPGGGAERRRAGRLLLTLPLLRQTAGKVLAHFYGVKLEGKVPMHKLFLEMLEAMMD
# Procedure, shortened: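 HepG2 cells were transiently transfected with multiple GAL4-UAS reporter units, then dosed with compound for 24 h. Total RNA was reverse-transcribed, reporter cDNA PCR-amplified and fluorescently labelled, and fragments resolved by capillary electrophoresis; induction was compared with DMSO.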
# [15] = target: Glucocorticoid receptor (Homo sapiens) (UniProt P04150); assay: ATG_GR_TRANS: Attagene TRANS-FACTORIAL HepG2 Assay for human Glucocorticoid Receptor (GR) (AID 2282978; active means hit-call score of the fitted dose curve at least 0.9, where 1 is the maximum;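 further: activators score as hits since higher reporter transcript over DMSO is fitted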); settings: HepG2 Attagene TRANS GR reporter, mRNA transcription
# Glucocorticoid receptor (Homo sapiens), sequence (P04150 whole entry, looked up): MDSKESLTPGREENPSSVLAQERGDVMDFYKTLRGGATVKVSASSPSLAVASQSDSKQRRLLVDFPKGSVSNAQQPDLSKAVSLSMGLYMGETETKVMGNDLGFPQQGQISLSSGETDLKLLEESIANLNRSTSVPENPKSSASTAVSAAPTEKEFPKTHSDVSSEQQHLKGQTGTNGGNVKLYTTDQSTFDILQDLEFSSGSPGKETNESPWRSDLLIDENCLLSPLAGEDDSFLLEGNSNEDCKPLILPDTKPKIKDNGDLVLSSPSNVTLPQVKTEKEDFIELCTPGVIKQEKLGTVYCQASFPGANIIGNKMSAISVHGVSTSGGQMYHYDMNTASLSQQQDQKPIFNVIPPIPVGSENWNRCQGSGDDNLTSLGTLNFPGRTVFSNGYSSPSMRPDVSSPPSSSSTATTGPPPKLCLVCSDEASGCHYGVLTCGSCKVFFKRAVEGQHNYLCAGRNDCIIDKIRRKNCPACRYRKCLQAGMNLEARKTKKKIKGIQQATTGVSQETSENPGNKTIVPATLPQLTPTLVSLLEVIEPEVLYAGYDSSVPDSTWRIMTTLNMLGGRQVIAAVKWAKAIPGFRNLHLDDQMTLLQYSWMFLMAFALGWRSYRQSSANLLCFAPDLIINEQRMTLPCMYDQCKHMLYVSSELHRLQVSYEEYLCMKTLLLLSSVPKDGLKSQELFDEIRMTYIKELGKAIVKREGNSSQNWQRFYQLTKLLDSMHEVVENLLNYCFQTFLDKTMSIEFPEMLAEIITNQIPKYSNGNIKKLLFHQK
# Procedure, shortened: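 After 24 h incubation with test chemical, transfected HepG2 cells were lysed for RNA; reporter cDNA was amplified, FAM-labelled, HpaI-digested and sized on a capillary analyser. Signal gain relative to DMSO was scored.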
# [16] = target: Oxysterols receptor LXR-alpha (Homo sapiens) (UniProt Q13133); assay: ATG_LXRa_TRANS: Attagene TRANS-FACTORIAL HepG2 Assay for human Liver X Receptor alpha (LXRa) (AID 2282980; active means hit-call score of the fitted dose curve at least 0.9, where 1 is the maximum); settings: HepG2 Attagene TRANS reporter, LXRa transactivation
# Oxysterols receptor LXR-alpha (Homo sapiens), sequence (Q13133 whole entry, looked up): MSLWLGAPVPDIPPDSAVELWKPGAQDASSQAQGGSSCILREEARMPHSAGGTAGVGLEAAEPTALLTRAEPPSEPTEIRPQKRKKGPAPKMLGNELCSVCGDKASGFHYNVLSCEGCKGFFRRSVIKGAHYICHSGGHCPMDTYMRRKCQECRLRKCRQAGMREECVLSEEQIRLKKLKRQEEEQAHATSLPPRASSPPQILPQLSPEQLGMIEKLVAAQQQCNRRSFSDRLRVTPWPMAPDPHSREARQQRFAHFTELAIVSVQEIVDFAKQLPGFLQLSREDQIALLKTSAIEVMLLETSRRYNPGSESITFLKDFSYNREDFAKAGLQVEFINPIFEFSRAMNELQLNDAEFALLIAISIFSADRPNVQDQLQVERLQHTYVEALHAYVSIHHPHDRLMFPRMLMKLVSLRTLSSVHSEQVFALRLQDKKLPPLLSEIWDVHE
# Procedure, shortened: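 Transient HepG2 transfectants, 24 h dosing, RT-PCR/CE mRNA reporter quantitation; gain-of-signal vs DMSO.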
# [17] = target: Oxysterols receptor LXR-beta (Homo sapiens) (UniProt P55055); assay: ATG_LXRb_TRANS: Attagene TRANS-FACTORIAL HepG2 Assay for human Liver X Receptor beta (LXRb) (AID 2282981; active means hit-call score of the fitted dose curve at least 0.9, where 1 is the maximum); settings: HepG2 Attagene TRANS GAL4-LXRb reporter, mRNA
# Oxysterols receptor LXR-beta (Homo sapiens), sequence (P55055 whole entry, looked up, the tested form may be a part): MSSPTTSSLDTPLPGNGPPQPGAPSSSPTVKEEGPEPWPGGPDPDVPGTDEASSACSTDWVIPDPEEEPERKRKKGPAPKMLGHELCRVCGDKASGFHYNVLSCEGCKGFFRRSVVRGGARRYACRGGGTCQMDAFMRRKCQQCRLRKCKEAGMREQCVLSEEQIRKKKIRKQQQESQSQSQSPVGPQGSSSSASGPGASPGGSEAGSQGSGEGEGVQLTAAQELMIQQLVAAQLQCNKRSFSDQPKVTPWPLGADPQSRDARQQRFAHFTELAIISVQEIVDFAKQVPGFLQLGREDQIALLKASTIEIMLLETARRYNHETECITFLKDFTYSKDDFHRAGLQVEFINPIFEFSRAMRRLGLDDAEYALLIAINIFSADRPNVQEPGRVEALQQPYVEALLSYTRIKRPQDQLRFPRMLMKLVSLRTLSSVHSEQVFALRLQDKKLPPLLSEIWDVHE
# Procedure, shortened: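 HepG2 cells transiently transfected with multiple reporter transcription units carrying chimeric NR-Gal4 proteins acting on GAL4-UAS reporters; compound exposure 24 h. Reporter mRNA quantified by RT-PCR, 6-FAM labelling, HpaI digestion and capillary electrophoresis; gain of signal versus DMSO.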
# [18] = target: Hepatocyte nuclear factor 4-alpha (Homo sapiens) (UniProt P41235); assay: ATG_HNF4a_TRANS: Attagene TRANS-FACTORIAL HepG2 Assay for human Hepatocyte Nuclear Factor 4 alpha (HNF4a) (AID 2282982; active means hit-call score of the fitted dose curve at least 0.9, where 1 is the maximum); settings: HepG2 HNF4a transactivation reporter, mRNA readout
# Hepatocyte nuclear factor 4-alpha (Homo sapiens), sequence (P41235 whole entry, looked up, the tested form may be a part): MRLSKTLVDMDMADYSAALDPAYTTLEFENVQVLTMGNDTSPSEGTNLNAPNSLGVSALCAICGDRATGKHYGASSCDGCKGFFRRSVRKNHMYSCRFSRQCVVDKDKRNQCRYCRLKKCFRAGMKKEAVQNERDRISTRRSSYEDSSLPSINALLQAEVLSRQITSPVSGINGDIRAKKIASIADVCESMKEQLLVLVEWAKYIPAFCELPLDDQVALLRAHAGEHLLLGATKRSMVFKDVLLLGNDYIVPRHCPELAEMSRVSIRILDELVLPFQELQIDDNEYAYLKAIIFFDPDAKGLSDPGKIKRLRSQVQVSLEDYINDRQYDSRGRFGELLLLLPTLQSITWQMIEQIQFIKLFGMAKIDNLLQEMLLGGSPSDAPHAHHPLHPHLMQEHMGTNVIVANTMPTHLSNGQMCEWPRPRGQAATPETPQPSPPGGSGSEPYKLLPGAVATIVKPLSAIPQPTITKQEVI
# Procedure, shortened: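 HepG2 cells transiently transfected with multiplexed GAL4-UAS reporter units responsive to chimeric NR-GAL4 proteins; compound exposure 24 h. Reporter mRNA quantified by RT-PCR, 6-FAM labelling, HpaI digestion and capillary electrophoresis; gain of signal versus DMSO baseline.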
# [19] = ATG_Hpa5_TRANS: Attagene TRANS-FACTORIAL HepG2 Assay for human GAL4-Hpa5 Hepatocyte Transcription Factor Basal Promoter (AID 2282975; active means hit-call score of the fitted dose curve at least 0.9, where 1 is the maximum;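 further: hits are increases in reporter mRNA over DMSO baseline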); settings: HepG2 Attagene GAL4-Hpa5 transcription reporter
# Procedure, shortened: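 Basal-promoter GAL4 background control within the HepG2 trans-factorial panel of transiently transfected reporter units. Reporter mRNA is measured 24 h after dosing by RT-PCR and capillary electrophoresis, fitted for gain of signal versus DMSO.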
# [20] = target: Androgen receptor (Homo sapiens) (UniProt P10275); assay: ATG_AR_TRANS: Attagene TRANS-FACTORIAL HepG2 Assay for human Androgen Receptor (AR) (AID 2282973; active means hit-call score of the fitted dose curve at least 0.9, where 1 is the maximum); settings: HepG2 Attagene TRANS-FACTORIAL AR reporter transcription
# Procedure, shortened: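 Transfected HepG2, 24 h treatment, chimeric NR-Gal4 driving GAL4-UAS reporters. mRNA induction by RT-PCR/capillary electrophoresis fluorescence; DMSO as negative control and baseline.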
compound,measurement,setting,value
O=C(O)C(F)(F)C(F)(F)C(F)(F)C(F)(F)C(F)(F)C(F)(F)C(F)(F)F,AC50,[1],221 µM (active) and 231 µM (active)
same,outcome,[1],inactive
same,outcome,[2],inactive
same,outcome,[3],inactive
same,outcome,[4],inactive
same,outcome,[5],inactive
same,outcome,[6],inactive
same,outcome,[7],inactive
same,outcome,[8],inactive
same,outcome,[9],inactive
same,outcome,[10],inactive
same,outcome,[11],inactive
O=C(Nc1ccccc1)Nc1cnns1,outcome,[1],inactive
same,outcome,[2],inactive
same,outcome,[3],inactive
same,AC50,[4],50 µM (active)
same,outcome,[12],inactive
same,outcome,[13],inactive
same,outcome,[14],inactive
same,AC50,[5],77.6 µM (active)
same,outcome,[6],inactive
same,outcome,[15],inactive
same,outcome,[16],inactive
same,outcome,[17],inactive
same,outcome,[18],inactive
same,outcome,[9],inactive
same,outcome,[10],inactive
same,AC50,[11],78.3 µM (active)
COP(=O)(OC)OC=C(Cl)Cl,outcome,[1],inactive
same,outcome,[2],inactive
same,outcome,[3],inactive
same,outcome,[13],inactive
same,AC50,[5],25.1 µM (active)
same,outcome,[17],inactive
same,outcome,[18],inactive
same,outcome,[8],inactive
same,outcome,[9],inactive
same,outcome,[10],inactive
same,outcome,[11],inactive
CCN(CC)C(=O)SCc1ccc(Cl)cc1,outcome,[1],inactive
same,outcome,[2],inactive
same,outcome,[3],inactive
same,AC50,[4],24.8 µM (active)
same,AC50,[13],32.4 µM (active)
same,outcome,[14],inactive
same,outcome,[5],inactive
same,outcome,[6],inactive
same,outcome,[19],inactive
same,outcome,[15],inactive
same,outcome,[16],inactive
same,outcome,[17],inactive
same,outcome,[18],inactive
same,outcome,[9],inactive
same,outcome,[10],inactive
same,outcome,[11],inactive
CCOc1nc(NC)nc(NC(=O)NS(=O)(=O)c2ccccc2C(=O)OC)n1,outcome,[1],inactive
same,outcome,[2],inactive
same,outcome,[3],inactive
same,outcome,[4],inactive
same,outcome,[12],inactive
same,outcome,[14],inactive
same,outcome,[5],inactive
same,outcome,[6],inactive
same,outcome,[19],inactive
same,outcome,[15],inactive
same,outcome,[17],inactive
same,outcome,[11],inactive
CC(C)N(C(=O)COc1nnc(C(F)(F)F)s1)c1ccc(F)cc1,outcome,[1],inactive
same,outcome,[2],inactive
same,outcome,[3],inactive
same,outcome,[13],inactive
same,AC50,[5],29.7 µM (active)
same,outcome,[6],inactive
same,outcome,[16],inactive
same,outcome,[17],inactive
same,outcome,[10],inactive
same,outcome,[11],inactive
O=C(O)CCCOc1ccc(Cl)cc1Cl,outcome,[1],inactive
same,outcome,[2],inactive
same,outcome,[3],inactive
same,outcome,[4],inactive
same,outcome,[12],inactive
same,outcome,[5],inactive
same,outcome,[20],inactive
same,outcome,[6],inactive
same,outcome,[19],inactive
same,outcome,[7],inactive
same,outcome,[16],inactive
same,outcome,[17],inactive
same,outcome,[18],inactive
same,outcome,[8],inactive
same,outcome,[11],inactive
